Where “and” joins values, the source holds several entries; their conditions need not be identical. Equal values may be shown once. In all, about 5,300 compounds were measured (“PER2::LUC luminescence relative to vehicle control”: median about 0.96, highest 2% from about 1.3 on). This is one part of a sample in which the highest values are shown more often than they occur.
System: mPer2Luc MEF
Experiment: PER2::LUC luminescence relative to vehicle control (fold of vehicle); higher = higher PER2::LUC reporter signal
Conditions: 10 µM
Outline: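 The value is PER2::LUC luminescence expressed as fold of vehicle control. Mouse embryonic fibroblasts carrying the mPer2Luc reporter were seeded at ~3000 cells per well in 384-well plates and grown in DMEM with 10% FBS at 37 °C and 5% CO2. Compounds from commercial libraries were added at 10 μM 48 h after seeding, and luminescence was read with the ONE-Glo luciferase assay system 24 h and 30 h after treatment, followed by an alamarBlue viability assay.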

Row | SMILES | PER2::LUC luminescence (time after treatment 24 h) | PER2::LUC luminescence (time after treatment 30 h)
1 | CCCN(CCc1cccs1)C1CCc2c(O)cccc2C1 (racemic) | 0.965 | 0.906
2 | O=C1NC(=O)/C(=C/c2ccc3c(c2)OC(F)(F)O3)S1 | 1.31 and 1.12 | 1.42 and 1.06
3 | NC[C@H]1CC[C@H](C(=O)Oc2ccc(CCC(=O)O)cc2)CC1 | 0.828 | 0.901
4 | C[C@@H]1C[C@H]2[C@@H]3C[C@H](F)C4=CC(=O)C(Cl)=C[C@]4(C)[C@@]3(F)[C@@H](O)C[C@]2(C)[C@@]1(O)C(=O)CO | 0.765 | 0.857
5 | CC(=O)CC(=O)Nc1ccc(Cl)c(C(F)(F)F)c1 | 1.35 | 1.37
6 | CC[N+](CC)(CC(=O)Nc1c(C)cccc1C)Cc1ccccc1 | 0.988 | 0.901
7 | CC(=O)NC[C@H]1CN(c2ccc(-c3ccc(CNCc4cnn[nH]4)cc3)c(F)c2)C(=O)O1 | 1.03 | 1.09
8 | CCN(CC)CCNC(=O)c1ccc(N)cc1 | 1.11 | 1.27
9 | Oc1ccc(/C=C/c2cc(O)cc(O)c2)cc1 | 1.46 | 1.29
10 | C=CCCCCCCCCCCCC(O)CC(O)CO (stereo not drawn) | 0.967 | 0.789
11 | NC1CCN(O)C1=O (single isomer, unassigned; (-)) | 1.08 | 1.01
12 | CC[C@@H](C)[C@@H](O)[C@H](C)C(=O)[C@H](C)/C=C(\C)C[C@H](C)[C@@H]1OC(=O)[C@H]1CC | 1.06 | 0.925
13 | C[C@]12CC[C@@H]3c4ccc(O)cc4CC[C@H]3[C@@H]1C[C@H](O)[C@@H]2O | 1.07 | 0.987
14 | CCCCOC(=O)OCCCC | 1 | 1.02
15 | CC1=C(/C=C/C(C)=C\C=C\C(C)=C\C(=O)O)C(C)(C)CCC1 | 2.08 | 1.87
16 | COc1ccc(C(C)=O)c(O)c1 | 0.967 | 0.936
17 | Oc1ccccc1NCc1ccccn1 | 0.921 | 1.05
18 | CCOc1ccc(Oc2ccc(OCc3cc(F)ccc3F)cc2)c(N)c1 | 1.03 | 0.887
19 | S=C(Nc1ccccc1)Nc1nccs1 | 1.46 | 1.58
20 | O=C1c2ccccc2-n2c1nc1ccccc1c2=O | 0.998 | 0.885
21 | O=c1c(O)c(-c2ccccc2)oc2ccccc12 | 1.08 | 1.05
22 | O=C(Nc1ccc(C(O)(C(F)(F)F)C(F)(F)F)cc1)c1ccc(C(F)(F)F)cc1 | 0.687 | 0.47
23 | O=C(Nc1ccccc1)Nc1ccccc1 | 1.57 | 1.44

Row | SMILES | PER2::LUC luminescence (time after treatment 24 h) | PER2::LUC luminescence (time after treatment 30 h)
24 | Ic1cccc(/C=N/Nc2nc(N3CCOCC3)nc(N(c3ccccc3)c3ccccc3)n2)c1 | 1.3 | 1.15
25 | O=C1c2ccccc2C(=O)c2oc(-c3ccccc3)nc21 | 1.15 | 0.538
26 | O=c1cc(-c2ccccc2)oc2c(O)c(O)ccc12 | 0.582 | 0.632
27 | O=C1c2ccccc2C(=O)C1c1ccc(Br)cc1 | 0.477 | 0.974
28 | O=C(Nc1ccc(S(=O)(=O)Nc2ccccc2Cl)c(Cl)c1)c1ccccn1 | 0.992 | 1.06
29 | CC1=C(/C=C/C(C)=C/C=C/C(C)=C/C=C/C=C(C)/C=C/C=C(C)/C=C/C2=C(C)CCCC2(C)C)C(C)(C)CCC1 | 1.07 | 0.941
30 | O=C(Nc1cccc(Cl)c1)c1ccccn1 | 1.65 | 1.48
31 | CSc1ccccc1NC(C)=O | 0.972 | 0.93
32 | CC1(C)C=Cc2cc3ccc(=O)oc3cc2O1 | 1.26 | 1.48
33 | COc1ccccc1-c1coc2cc(O)ccc2c1=O | 1.14 | 1.04
34 | Nc1ccc(C(=O)Oc2ccccc2)c(O)c1 | 0.958 | 1.54
35 | COc1ccc(-c2cc(=O)c3c(OC)c(OC)c(OC)c(OC)c3o2)cc1 | 0.944 | 1.03
36 | C=C[C@@](C)(O)CC[C@H]1C(=C)CC[C@H]2C(C)(C)CCC[C@]12C | 0.946 | 0.911
37 | O=C1/C(=C/c2cccs2)CCC/C1=C\c1cccs1 | 1.5 | 1.67
38 | CC(=O)c1ccc(S(=O)(=O)NC(=O)NC2CCCCC2)cc1 | 1.02 | 0.908
39 | CNC(=S)NCCSCc1[nH]cnc1C | 1.06 | 1.06
40 | CCN1CCC[C@H]1CNC(=O)c1c(OC)ccc(Br)c1OC | 1.03 | 0.993
41 | c1ccc(Cc2nc3ccccc3[nH]2)cc1 | 1.17 | 0.971
42 | CCCCNc1cc(C(=O)O)cc(S(N)(=O)=O)c1Oc1ccccc1 | 1.21 | 1.86
43 | Cc1cc(C)c(/C=C2\C(=O)Nc3ccc(Cl)cc32)[nH]1 | 1.06 | 1.02
44 | CCOc1cc2c(c(F)c1OCC)C(=N)N(CC(=O)c1cc(N3CCOCC3)c(OC)c(C(C)(C)C)c1)C2 | 0.14 | 0.117
45 | Nc1nc(NC2CC2)c2ncn([C@H]3C=C[C@@H](CO)C3)c2n1 | 1.23 and 1.48 | 1.32 and 1.75
46 | COc1cc2ncnc(N(C)c3cccc(Br)c3)c2cc1OC | 0.83 | 0.741

Row | SMILES | PER2::LUC luminescence (time after treatment 24 h) | PER2::LUC luminescence (time after treatment 30 h)
47 | Cc1ccc(NC(=O)Nc2cc(-c3ccccc3-c3nn[nH]n3)ccc2N(CC(C)C)CC(C)C)cc1 | 0.966 | 0.93
48 | C=CC(C1=CC(=O)C(OC)=CC1=O)c1ccc(O)cc1 (stereo not drawn) | 0.816 | 0.863
49 | CO/S(=N\S(=O)(=O)c1ccc(Cl)cc1)c1ccc([N+](=O)[O-])cc1 (stereo not drawn) | 0.994 | 1.22
50 | CCN(CC)CCNC(=O)COc1ccc(OC)cc1 | 1.38 | 1.49
51 | C[C@@H](O)CCCCn1c(=O)c2c(ncn2C)n(C)c1=O | 0.991 | 0.943
52 | COc1nccnc1NS(=O)(=O)c1ccc(N)cc1 | 1 | 1.97
53 | N[C@H](C(=O)O)c1ccc(O)c(C(=O)O)c1 | 1.02 | 0.987
54 | CCOc1ccc(C(Nc2ccccn2)c2ccc3ccc(C)nc3c2O)cc1C (stereo not drawn) | 1.13 | 1.13
55 | COc1ccc(-c2coc3c(OC)c(OC)cc(O)c3c2=O)cc1 | 1.01 | 1.13
56 | COc1ccc(CNc2nc(NCc3ccc(OC)cc3)c3ncn(C(C)C)c3n2)cc1 | 0.991 | 1.22
57 | O=C1C[C@@H](c2ccccc2)Oc2cc(O)cc(O)c21 | 1.07 | 1.08
58 | CC1=CC(=O)C2=C(C)CC[C@@H]3[C@H](OC(=O)[C@H]3C)[C@@H]12 | 0.959 | 0.978
59 | FC(F)(F)c1ccc(Nc2nc(-c3c(C(F)(F)F)nc4ccccn34)cs2)cc1 | 0.269 | 0.305
60 | CCCC1(C)C(C#N)(C#N)C1(C#N)C#N | 1.15 | 1.04
61 | COc1cc2c3cc1Oc1c(OC)c(OC)cc4c1[C@@H](Cc1ccc(OC(=O)c5ccc([N+](=O)[O-])cc5)c(c1)Oc1ccc(cc1)C[C@@H]3N(C)CC2)N(C)CC4 | 0.754 | 0.76
62 | Cc1noc(-c2ccc(-c3ccc(CC(=O)O)cc3)cc2)c1NC(=O)OC(C)c1ccccc1Cl (stereo not drawn) | 1.1 | 1.12
63 | N#CC[C@H](C1CCCC1)n1cc(-c2ncnc3[nH]ccc23)cn1 | 0.99 | 1.13
64 | CC1=CC(=O)C(C(C)C)=C/C1=N/OC(=O)c1ccccc1C | 1.11 | 0.994
65 | COc1ccc2cc([C@@H](C)C(=O)O)ccc2c1 | 1 | 1.05
66 | C/C=C(/C)C(=O)O[C@H]1CC(C)=CC(=O)[C@@]2(C)CC[C@@](O)(C(C)C)[C@H]12 | 1.01 | 0.988
67 | O=C[C@H](O)[C@H]1OC(=O)[C@@H](O)[C@H]1O | 1.14 | 0.922
68 | O=c1cc(-c2ccccc2)oc2cc(O)c(O)c(O)c12 | 1.13 | 1.1
69 | CC1(C)CC(NC(=O)C(=O)Nc2ccc(Cl)cc2)CC(C)(C)N1 | 0.958 | 1

Row | SMILES | PER2::LUC luminescence (time after treatment 24 h) | PER2::LUC luminescence (time after treatment 30 h)
70 | COc1cccc(-c2cc(=O)c3ccccc3o2)c1N | 0.951 | 0.985
71 | O=C1/C(=C/c2cccs2)CC/C1=C\c1cccs1 | 1.07 | 1.01
72 | NCC(O)CC(=O)O (stereo not drawn) | 1.23 and 1.06 | 1.56 and 0.991
73 | Cc1c(OCC(F)(F)F)ccnc1C[S+]([O-])c1nc2ccccc2[nH]1 (stereo not drawn) | 1.17 | 1.67
74 | O=C(NC[C@@H]1CN(c2ccc(N3CCOCC3=O)cc2)C(=O)O1)c1ccc(Cl)s1 | 0.948 | 0.975
75 | COc1ccc2cc([C@H](C)C(=O)O)ccc2c1 | 0.987 and 1.09 and 0.7 | 0.972 and 0.822 and 0.852
76 | Nc1ncnc2c1ncn2[C@@H]1O[C@H](COP(=O)(O)O)[C@@H](O)[C@H]1O | 1.22 and 1.13 | 1.14 and 1.05
77 | COc1ccc(CC(=O)c2ccc(O)cc2O)cc1 | 1.63 | 1.51
78 | c1ccc2[nH]c(-c3cscn3)nc2c1 | 1.41 | 1.35
79 | CC(C)C[C@H](N)C(=O)N[C@H](C(=O)N[C@H](C(=O)N[C@@H](Cc1ccc(O)cc1)C(=O)N1CCC[C@H]1C(=O)N[C@@H](Cc1c[nH]c2ccccc12)C(=O)N[C@H](C(=O)N[C@@H](CCC(N)=O)C(=O)N[C@@H](CCCN=C(N)N)C(=O)O)[C@@H](C)O)C(C)C)C(C)C | 0.942 | 0.916
80 | CCN1CCC[C@H]1CNC(=O)c1c(O)c(Cl)cc(Cl)c1OC | 1.14 and 1.02 | 0.977 and 0.877
81 | CN(C)[C@@H]1c2onc(OCc3ccccc3)c2C(=O)[C@@]2(O[Si](C)(C)C(C)(C)C)C(=O)C=CC[C@@H]12 | 0.723 | 0.75
82 | Cn1nnc(-c2ccc(-c3ccc(N4C[C@@H](CO)OC4=O)cc3F)cn2)n1 | 1.01 | 1.09
83 | Cc1cc2c(cc1Cl)N(C(=O)Nc1ccc(Oc3cccnc3C)nc1)CC2 | 0.924 | 1.03
84 | Nc1ccc(C(=O)O)cc1 | 0.924 and 0.9 | 0.926 and 0.943
85 | CCCCOc1ccc(C(=O)CCN2CCCCC2)cc1 | 0.957 | 1.41
86 | COc1cc(C(=O)O)cc(OC)c1O | 1.06 | 1.08
87 | O=C(O)c1ccccc1C(=O)Nc1ccc(S(=O)(=O)Nc2nccs2)cc1 | 0.993 | 0.892
88 | CCCCCCCC(=O)CCc1ccc(O)c(OC)c1 | 1.04 | 0.901
89 | COc1cccc(-c2cc(=O)c3ccc(OC)cc3o2)c1 | 0.879 | 0.955

Source: the supplement of paper PMC9334596
